Source: PubChem BioAssay (Tox21)
Records with an inconclusive call do not appear. The source made the active and inactive calls. Unless noted, the call rests on the fitted dose curve.

What was measured:
[1] = Nuclear factor erythroid 2-related factor 2/antioxidant responsive element (Nrf2/ARE) small molecule agonists: qHTS cell viability counter screen in human keratinocytes (AID 1919968; active means well fitted curve in the direction sought with a large enough effect in the repeat runs; an effect the other way counts as inactive or inconclusive; further: nearly all actives have a fitted effect of over 55% in size; further: potency means the concentration at half of the fitted maximal effect)
Outline: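 KeratinoSens cells (HaCaT keratinocytes stably carrying an ARE-luciferase reporter) were seeded at 1,500 cells/well and rested 5 h at 37 C/5% CO2. They were then exposed to compounds in DMSO for 23 h. Viability was read by CellTiter-Fluor fluorescence after 1 h.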

[2] = Nuclear factor erythroid 2-related factor 2/antioxidant responsive element (Nrf2/ARE) small molecule agonists: luciferase reporter gene qHTS assay in human keratinocytes (AID 1919969); further: nearly all actives have a fitted effect of over 35% in size; further: potency means the concentration at half of the fitted maximal effect
[3] = G protein-coupled receptor (GPCR) small molecule agonists, calcium flux assay: HEK293 wild type cell line counter screen (AID 1920065)
Outline: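 Cells were plated and cultured 18 h at 37 C/5% CO2, then loaded with calcium dye for 1 h at 37 C. Compounds in DMSO were pin-transferred in agonist mode, and fluorescence (Ex/Em 480/540) was read kinetically for 3 min at 1 s intervals.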

[4] = p53 small molecule agonists, cell-based qHTS assay with rat liver microsomes (AID 1963578)
Outline: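 Compound in DMSO added to p53RE-bla cells 5 h post-plating; rat microsomes/NADPH 0.5 mg/mL final; 16 h, 37 C; LiveBLAzer 2 h RT.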

[5] = p53 small molecule agonists, cell-based qHTS assay with rat liver microsomes: qHTS cell viability counter screen (AID 1963580); further: nearly all actives have a fitted effect of over 45% in size; further: potency means the concentration at half of the fitted maximal effect
Outline: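 HCT-116 p53RE-bla, 4,000 cells/well, 5 h pre-incubation; cpd + rat liver microsomes 0.5 mg/mL + NADPH 0.5 mg/mL (final); 16 h, 37 C; CellTiter-Glo, 30 min RT; luminescence.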

[6] = target: 5-hydroxytryptamine receptor 2A (Homo sapiens) (UniProt P28223); experiment: 5-hydroxytryptamine receptor 2A (HTR2A) small molecule antagonists, cell-based qHTS assay (AID 1963586); further: nearly all actives have a fitted effect of over 45% in size; further: potency means the concentration at half of the fitted maximal effect
Sequence of 5-hydroxytryptamine receptor 2A (Homo sapiens) (P28223 whole entry, looked up): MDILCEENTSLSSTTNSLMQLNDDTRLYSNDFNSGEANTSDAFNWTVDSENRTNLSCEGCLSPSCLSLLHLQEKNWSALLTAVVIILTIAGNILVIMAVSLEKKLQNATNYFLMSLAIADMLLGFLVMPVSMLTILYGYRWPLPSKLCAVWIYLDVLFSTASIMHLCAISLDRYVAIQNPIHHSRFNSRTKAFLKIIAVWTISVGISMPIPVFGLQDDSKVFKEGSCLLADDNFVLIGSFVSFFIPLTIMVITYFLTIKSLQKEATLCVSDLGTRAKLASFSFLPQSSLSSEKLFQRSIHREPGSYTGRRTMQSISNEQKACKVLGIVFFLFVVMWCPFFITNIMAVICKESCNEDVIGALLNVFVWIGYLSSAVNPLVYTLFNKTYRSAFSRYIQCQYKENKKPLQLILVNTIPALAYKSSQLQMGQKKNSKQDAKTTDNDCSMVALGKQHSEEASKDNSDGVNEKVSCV
Outline: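 Antagonist-mode intracellular calcium assay: DOI (4 nM) added after 5 min compound pre-incubation at room temperature to dye-loaded HTR2A-CHO cells. Fluorescence followed for 3 min, sampled every second.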

[7] = target: 5-hydroxytryptamine receptor 2A (Homo sapiens) (UniProt P28223); experiment: 5-hydroxytryptamine receptor 2A (HTR2A) small molecule agonists, cell-based qHTS assay (AID 1963587); further: nearly all actives have a fitted effect of over 30% in size; further: potency means the concentration at half of the fitted maximal effect
Outline: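 Kinetic calcium-flux fluorescence (2 min, 1 sec intervals) after compound addition in agonist mode. HTR2A-CHO cells were cultured 18 h, then dye-loaded 1 h at 37 C.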

[8] = target: Muscarinic acetylcholine receptor M1 (Homo sapiens) (UniProt P11229); experiment: Cholinergic receptor muscarinic 1 (CHRM1) small molecule antagonists, cell-based qHTS assay (AID 1963588); further: nearly all actives have a fitted effect of over 40% in size; further: potency means the concentration at half of the fitted maximal effect
Sequence of Muscarinic acetylcholine receptor M1 (Homo sapiens) (P11229 whole entry, looked up): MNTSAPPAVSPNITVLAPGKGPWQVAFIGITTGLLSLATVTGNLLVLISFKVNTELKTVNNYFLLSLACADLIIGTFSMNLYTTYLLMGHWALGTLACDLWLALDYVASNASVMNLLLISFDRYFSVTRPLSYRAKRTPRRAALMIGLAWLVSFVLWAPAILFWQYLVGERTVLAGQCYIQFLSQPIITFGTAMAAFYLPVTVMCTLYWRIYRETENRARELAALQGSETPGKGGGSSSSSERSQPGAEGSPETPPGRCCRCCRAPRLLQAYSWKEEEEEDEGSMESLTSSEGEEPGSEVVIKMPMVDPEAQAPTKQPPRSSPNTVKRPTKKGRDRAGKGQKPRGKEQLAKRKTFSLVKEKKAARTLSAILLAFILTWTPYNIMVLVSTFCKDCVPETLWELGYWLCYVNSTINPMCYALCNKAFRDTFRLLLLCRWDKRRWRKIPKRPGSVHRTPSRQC
Outline: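 CHRM1-CHO calcium-flux assay, antagonist mode. Cells were seeded 18 h, dye-loaded 1 h at 37 C and given compound for 5 min at RT, then acetylcholine was added at 50nM. FDSS fluorescence was read 3 min; 15 concentrations, three runs.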

[9] = target: Muscarinic acetylcholine receptor M1 (Homo sapiens) (UniProt P11229); experiment: Cholinergic receptor muscarinic 1 (CHRM1) small molecule agonists, cell-based qHTS assay (AID 1963589); further: nearly all actives have a fitted effect of over 35% in size
Outline: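 CHO cells stably expressing human CHRM1, seeded 18 h at 37 C/5% CO2, dye-loaded 1 h at 37 C, then given compound in agonist mode; intracellular calcium fluorescence read kinetically at 1 s intervals. Fifteen concentrations, three independent runs.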

[10] = target: Beta-2 adrenergic receptor (Homo sapiens) (UniProt P07550); experiment: Adrenergic beta2 receptor (ADRB2) small molecule antagonists, cell-based qHTS assay (AID 1963592); further: nearly all actives have a fitted effect of over 50% in size; further: potency means the concentration at half of the fitted maximal effect; on activity change, negative = inhibition: series mostly up to about 92 µM
Sequence of Beta-2 adrenergic receptor (Homo sapiens) (P07550 whole entry, looked up): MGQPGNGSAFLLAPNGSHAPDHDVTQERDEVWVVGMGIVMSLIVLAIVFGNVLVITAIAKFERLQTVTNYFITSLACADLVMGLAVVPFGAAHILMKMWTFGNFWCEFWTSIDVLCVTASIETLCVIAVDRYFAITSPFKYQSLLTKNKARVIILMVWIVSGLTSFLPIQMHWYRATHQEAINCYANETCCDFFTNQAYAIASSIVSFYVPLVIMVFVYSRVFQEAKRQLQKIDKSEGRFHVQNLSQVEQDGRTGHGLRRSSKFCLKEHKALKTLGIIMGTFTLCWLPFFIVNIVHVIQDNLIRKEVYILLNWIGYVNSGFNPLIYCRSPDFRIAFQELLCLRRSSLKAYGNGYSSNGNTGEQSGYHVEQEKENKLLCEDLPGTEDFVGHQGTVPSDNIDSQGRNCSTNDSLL
Outline: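 Cells (CHO, stable ADRB2 overexpression) incubated 18-20hr at 37C; compounds added from DMSO; agonist mix (1nM isoproterenol, 100uM IBMX, 25uM Ro-20-1724) added; 0.5hr RT; d2-cAMP and anti-cAMP-cryptate added; 1hr RT; 665/615 nm read.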

[11] = p53 small molecule agonists, cell-based qHTS assay with human liver microsomes (AID 1963577);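 further: p53 response element beta-lactamase reporter cells with liver microsomes plus NADPH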
Outline: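 Reporter activation was measured by LiveBLAzer fluorescence intensity in p53RE-bla cells, which had been exposed to compounds for 16 h at 37 C alongside 0.5 mg/mL human liver microsomes and 0.5 mg/mL NADPH (final concentrations).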

[12] = p53 small molecule agonists, cell-based qHTS assay with human liver microsomes: qHTS cell viability counter screen (AID 1963579); further: nearly all actives have a fitted effect of over 45% in size
Outline: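 HLM-supplemented (0.5 mg/mL final) and NADPH-supplemented (0.5 mg/mL final) p53RE-bla cultures, 4,000 cells per well, were dosed with compounds in DMSO for 16 h at 37 C; luminescent ATP detection (CellTiter-Glo, 30 min, room temperature) quantified surviving cells.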

[13] = p53 small molecule agonists, cell-based qHTS assay: qHTS cell viability counter screen (AID 1963581); further: nearly all actives have a fitted effect of over 45% in size
Outline: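 p53RE-bla HCT-116 cells were exposed to compounds for 16 h at 37 C; after the beta-lactamase FRET read in the same wells, CellTiter-Glo was added and luminescence (intracellular ATP) read after 30 min at room temperature.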

[14] = p53 small molecule agonists, cell-based qHTS assay (AID 1963582; active means well fitted activation curve with a large enough effect in the signal ratio in the repeat runs, not every such curve was filed as active; the % refers to the signal ratio; further: potency means the concentration at half of the fitted maximal effect)
Outline: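 p53RE-bla beta-lactamase reporter cells rested 5 h at 37 C/5% CO2, then received compounds in DMSO by pin transfer and were incubated 16 h at 37 C. LiveBLAzer B/G FRET substrate was loaded for 2 h at room temperature before fluorescence reading.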

[15] = cAMP Responsive Elements (CRE) small molecule agonists, cell-based qHTS assay (AID 1963590)
Outline: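 CRE-bla HEK 293T cells in DMEM with 10% dialyzed FBS, NEAA, pyruvate and 25 mM HEPES were plated 18 h at 37 C/5% CO2, then exposed to compounds in DMSO for 3 h before LiveBLAzer B/G FRET substrate addition.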

[16] = cAMP Responsive Elements (CRE) small molecule antagonists, cell-based qHTS assay (AID 1963591; active means well fitted inhibition curve with a large enough effect in the signal ratio in the repeat runs, not every such curve was filed as active; the % refers to the signal ratio)
Outline: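 CRE-bla HEK293T cells were plated 18 h at 37 °C/5% CO2, pinned with compound in DMSO, then stimulated with NKH477 at 0.25 uM final for 3 h. LiveBLAzer B/G FRET substrate was added and plates incubated 2 h at room temperature.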

[17] = target: Beta-2 adrenergic receptor (Homo sapiens) (UniProt P07550); experiment: Adrenergic beta2 receptor (ADRB2) small molecule agonists, cell-based qHTS assay (AID 1963593);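 further: CHO cells stably overexpressing human ADRB2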
Outline: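 CHO cells stably over-expressing ADRB2 were plated overnight at 37C, then dosed with compounds plus a stimulation mix containing 100uM IBMX and 25uM Ro-20-1724 for 0.5hr at room temperature. cAMP was measured by HTRF competition, 1hr.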

[18] = target: D(2) dopamine receptor (Homo sapiens) (UniProt P14416); experiment: Dopamine D2 receptor (DRD2) small molecule antagonists, cell-based qHTS assay (AID 1963595; active means well fitted inhibition curve with a large enough effect in the signal ratio in the repeat runs, with a control signal flat; the % refers to the signal ratio)
Sequence of D(2) dopamine receptor (Homo sapiens) (P14416 whole entry, looked up): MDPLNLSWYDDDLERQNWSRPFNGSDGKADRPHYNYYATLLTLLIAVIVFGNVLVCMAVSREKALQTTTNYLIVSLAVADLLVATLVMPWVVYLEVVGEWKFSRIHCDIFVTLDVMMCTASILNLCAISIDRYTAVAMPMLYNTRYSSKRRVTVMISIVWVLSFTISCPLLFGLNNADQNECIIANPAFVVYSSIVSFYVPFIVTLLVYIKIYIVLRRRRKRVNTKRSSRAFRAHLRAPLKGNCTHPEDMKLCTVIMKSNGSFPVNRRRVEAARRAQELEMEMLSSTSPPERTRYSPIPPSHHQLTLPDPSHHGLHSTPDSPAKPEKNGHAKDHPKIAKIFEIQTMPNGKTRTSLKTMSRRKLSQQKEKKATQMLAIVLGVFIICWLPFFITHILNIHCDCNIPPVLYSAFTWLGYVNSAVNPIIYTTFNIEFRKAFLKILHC
Outline: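 Antagonist mode in DRD2-HEK293 cells: after compound addition with 0.1 mM Ro20-1724, cells received quinpirole (12 nM) and NKH477 (200 nM) for 30 min at room temperature; HTRF cAMP read after 1 h detection.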

[19] = target: D(2) dopamine receptor (Homo sapiens) (UniProt P14416); experiment: Dopamine D2 receptor (DRD2) small molecule agonists, cell-based qHTS assay (AID 1963594); further: nearly all actives have a fitted effect of over 35% in size
Outline: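 cAMP accumulation in DRD2-HEK293 cells measured by HTRF after 1 h detection; compounds added 10 min before NKH477 (200nM […]) forskolin-analogue stimulation, 30 min at room temperature, with Ro20-1724 present at 0.1 mM final.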

[20] = target: KiSS-1 receptor (Homo sapiens) (UniProt Q969F8); experiment: Human kisspeptin (KISS1R) small molecule agonists, calcium flux assay in KISS1R-HEK293 cells (AID 1920064; active means well fitted curve in the direction sought with a large enough effect in the repeat runs; an effect the other way counts as inactive or inconclusive)
Sequence of KiSS-1 receptor (Homo sapiens) (Q969F8 whole entry, looked up): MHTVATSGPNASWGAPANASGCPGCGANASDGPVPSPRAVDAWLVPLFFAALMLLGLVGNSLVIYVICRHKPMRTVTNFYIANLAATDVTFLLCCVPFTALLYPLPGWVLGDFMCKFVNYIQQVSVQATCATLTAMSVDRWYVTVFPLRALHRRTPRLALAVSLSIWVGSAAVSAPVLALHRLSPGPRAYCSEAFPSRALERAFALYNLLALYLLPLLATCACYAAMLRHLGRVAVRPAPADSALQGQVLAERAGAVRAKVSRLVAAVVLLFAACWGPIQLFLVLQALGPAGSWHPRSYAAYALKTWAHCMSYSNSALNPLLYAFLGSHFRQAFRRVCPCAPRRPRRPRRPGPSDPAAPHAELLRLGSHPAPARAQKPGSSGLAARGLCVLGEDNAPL
Outline: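 HEK293 cells stably expressing human KISS1R were plated 18 h at 37 °C, loaded with calcium dye for 1 h at 37 °C, then given compound by pin tool. Fluorescence (Ex/Em 480/540) was read kinetically for 3 min.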
On the % scale 0 is the no-effect control and ±100 the full control effect.

CCCCCN=C(N)N/N=C/c1c[nH]c2ccc(OC)cc12
active: Potency [1] 6680 nM | Potency [6] 32.6 nM | Potency [7] 10.7 nM | Potency [10] 26600 nM
inactive: Potency [2] | outcome [3] | Potency [4] | Potency [5] | Potency [8] | Potency [9]

C[C@@H]1C[C@H]2[C@@H]3CCC4=CC(=O)C=C[C@]4(C)[C@@]3(F)[C@@H](O)C[C@]2(C)[C@H]1C(=O)CO
inactive: Potency [1] | Potency [2] | Potency [11] | Potency [12] | Potency [5] | Potency [13] | Potency [14] | Potency [15] | Potency [16] | Potency [10] | Potency [17] | Potency [18]

O=C(/C=C/c1ccccc1)OC/C=C/c1ccccc1
inactive: Potency [1] | Potency [2] | outcome [3] | Potency [11] | Potency [12] | Potency [14] | Potency [7] | Potency [15] | Potency [16] | Potency [10] | Potency [19] | Potency [18]

CCCCOc1cc(C(=O)OCCN(CC)CC)ccc1N
inactive: Potency [1] | Potency [2] | outcome [3] | Potency [4] | Potency [12] | Potency [5] | Potency [13] | Potency [14] | Potency [7] | Potency [8] | Potency [15] | Potency [16] | Potency [10] | Potency [17] | Potency [19] | Potency [18]

CC(CC1c2ccccc2CCc2ccccc21)CN(C)C (stereo not given)
active: Potency [8] 36.5 nM
inactive: Potency [1] | Potency [2] | outcome [3] | Potency [11] | Potency [12] | Potency [5] | Potency [7] | Potency [9] | Potency [15] | Potency [16]

CN(C)CCOC1=Cc2ccccc2Sc2ccc(Cl)cc21
inactive: Potency [1] | Potency [2] | outcome [3] | Potency [11] | Potency [4] | Potency [5] | Potency [7] | Potency [8] | Potency [9] | Potency [15] | Potency [16] | Potency [10] | Potency [17] | Potency [19]

CNC(=O)c1ccccc1Sc1ccc2c(/C=C/c3ccccn3)n[nH]c2c1
active: Potency [2] 84.1 nM | Potency [14] 1410 nM
inactive: Potency [1] | outcome [3] | Potency [4] | Potency [12] | Potency [5] | Potency [13] | Potency [6] | Potency [9] | Potency [10] | Potency [17] | Potency [19] | Potency [18]

Nc1ccc(S(=O)(=O)Nc2ccccc2)cc1
inactive: Potency [1] | Potency [2] | outcome [3] | Potency [4] | Potency [12] | Potency [5] | Potency [13] | Potency [14] | Potency [7] | Potency [8] | Potency [9] | Potency [15] | Potency [16] | Potency [10] | Potency [17] | Potency [19] | Potency [18]

CC(C)CCCC(C)(C)O
inactive: Potency [1] | Potency [2] | outcome [3] | Potency [4] | Potency [12] | Potency [13] | Potency [14] | Potency [6] | Potency [7] | Potency [8] | Potency [9] | Potency [15] | Potency [10] | Potency [19] | Potency [18]

C[C@@H](CN1CC(=O)NC(=O)C1)N1CC(=O)NC(=O)C1
inactive: Potency [1] | Potency [2] | outcome [20] | outcome [3] | Potency [11] | Potency [4] | Potency [12] | Potency [5] | Potency [13] | Potency [14] | Potency [6] | Potency [7] | Potency [8] | Potency [9] | Potency [15] | Potency [16] | Potency [10] | Potency [19]

N[C@H](C(=O)O)[C@@H](O)c1ccc(O)c(O)c1
inactive: Potency [1] | Potency [2] | outcome [20] | outcome [3] | Potency [11] | Potency [4] | Potency [12] | Potency [5] | Potency [13] | Potency [14] | Potency [6] | Potency [7] | Potency [8] | Potency [9] | Potency [15] | Potency [16] | Potency [10] | Potency [19]

O=S(=O)(c1ccccc1)c1ccc(Cl)cc1
inactive: Potency [1] | Potency [2] | Potency [11] | Potency [4] | Potency [12] | Potency [5] | Potency [13] | Potency [14] | Potency [6] | Potency [7] | Potency [9] | Potency [15] | Potency [16] | Potency [10] | Potency [19] | Potency [18]

Cn1nnc2c(C(N)=O)ncn2c1=O
inactive: Potency [1] | Potency [2] | outcome [20] | outcome [3] | Potency [11] | Potency [4] | Potency [12] | Potency [5] | Potency [13] | Potency [14] | Potency [6] | Potency [7] | Potency [8] | Potency [9] | Potency [15] | Potency [16] | Potency [10] | Potency [19] | Potency [18]

CCCCCCCCCCCCCCCCCC#N
active: Potency [5] 1650 nM
inactive: Potency [1] | Potency [2] | outcome [3] | Potency [4] | Potency [12] | Potency [14] | Potency [6] | Potency [7] | Potency [8] | Potency [15] | Potency [16] | Potency [19] | Potency [18]

Cc1nc2ccc(Cl)cc2[nH]1
inactive: Potency [1] | Potency [2] | Potency [4] | Potency [12] | Potency [5] | Potency [13] | Potency [14] | Potency [6] | Potency [7] | Potency [8] | Potency [9] | Potency [15] | Potency [10] | Potency [19] | Potency [18]

NC(=O)c1ccccc1[N+](=O)[O-]
inactive: Potency [1] | Potency [2] | outcome [3] | Potency [4] | Potency [5] | Potency [6] | Potency [9] | Potency [15] | Potency [10] | Potency [17] | Potency [18]

O=C(O)c1ccc2c(c1)nc(C(=O)NC1CCN(C3CC3)CC1)n2Cc1cc(-c2ccc(Cl)s2)on1
inactive: activity change, negative = cytotoxicity [1] 2.24% [at 19 µM] | activity, positive = activation [2] 2.61% [at 19 µM] | activation [3] 0.0965% [at 11.8 µM] | activation [11] -1.92% [at 13.5 µM] | activation [4] -2.62% [at 13.6 µM] | activity change, negative = cytotoxicity [5] 1.71% [at 13.5 µM] | activation [14] -1.36% [at 13.5 µM] | activity, negative = inhibition [6] -29.3% [at 12.7 µM] | activity, negative = inhibition [8] -5% [at 12.6 µM] | activation [9] -0.218% [at 15.8 µM] | activity change, negative = inhibition [10] -20.8% [at 19 µM] | activation [19] 23% [at 19 µM] | activity change, negative = inhibition [18] -5.22% [at 18.9 µM]
